What is called cell viability is a read-out of living cells in per cent, often relative to untreated cells.

Each structure is given as a SMILES string. Values joined by “and” are separate entries in the source; they are usually repeats but may differ in a detail not shown here. Equal values may be shown once. Where a name gives a salt, the structure may show the parent alone.

These results are taken from the supplement of paper PMC10981050.

Common to all, as to experiment: cell viability relative to vehicle control; higher = less cytotoxic
Holding throughout (details): 10 µM

Test [1] concerns K562. In short, it runs like this:
(§1)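 CRISPR-edited mutant clones and isogenic wild-type clones from four leukaemia lines were screened against Selleck bioactive, kinase and epigenetic probe libraries, with identity-inconsistent compounds excluded. Each compound was acoustically dispensed at a single 10 µM dose into 384-well plates holding 2000 cells in 50 µL medium per well. After 48 h the supernatant was removed and CellTiter-Glo luminescence was read. Viability was expressed as percent of the on-plate vehicle control and analysed in Genedata Screener.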

Test [2] deals with MARIMO. An outline of the steps: as §1
The subject of test [3] is MOLM14. In short, it runs like this:
as §1

Test [4] has as its system OCI-AML2. An outline of the steps:
as §1

For `C=CC(=O)Nc1cc(Nc2nccc(-c3cn(C)c4ccccc34)n2)c(OC)cc1N(C)CCN(C)C`, the cell viability is 1.58% and 2.37% in test [1] (SRSF2 genotype: SRSF2 P95H/wt); 3.2% in test [1] (SRSF2 genotype: SRSF2 wt/wt); 1.11% in test [2] (SRSF2 genotype: SRSF2 P95H/wt); 1.36% in test [2] (SRSF2 genotype: SRSF2 wt/wt); 0.38% in test [3] (SRSF2 genotype: SRSF2 P95H/wt); 0.44% in test [3] (SRSF2 genotype: SRSF2 wt/wt). For the same compound, the cell viability in test [4] (SRSF2 genotype: P95H/wt) was found to be 0.32%; in test [4] (SRSF2 genotype: wt/wt) it was 0.41%.

On to `O=C(O)CNC(=O)c1ccccc1` [Hippuric acid], for which the cell viability in test [1] (SRSF2 genotype: SRSF2 P95H/wt) is 103% and 104%; in test [1] (SRSF2 genotype: SRSF2 wt/wt), 106%; in test [2] (SRSF2 genotype: SRSF2 P95H/wt) it was 101%; in test [2] (SRSF2 genotype: SRSF2 wt/wt), 112%; in test [3] (SRSF2 genotype: SRSF2 P95H/wt) it was 98.4%; in test [3] (SRSF2 genotype: SRSF2 wt/wt) it was 107%. In addition, the cell viability in test [4] (SRSF2 genotype: P95H/wt) came to 103%; in test [4] (SRSF2 genotype: wt/wt) it was 101%.

With `CCn1c(=O)c(-c2cc[nH]n2)cc2c(C)nc(N)nc21`, the cell viability was 54.4% and 68.5% in test [1] (SRSF2 genotype: SRSF2 P95H/wt); 65.7% in test [1] (SRSF2 genotype: SRSF2 wt/wt); 43.5% in test [2] (SRSF2 genotype: SRSF2 P95H/wt); 35.6% in test [2] (SRSF2 genotype: SRSF2 wt/wt); 29.2% in test [3] (SRSF2 genotype: SRSF2 P95H/wt); 26.4% in test [3] (SRSF2 genotype: SRSF2 wt/wt). Besides, the results for the cell viability in test [4] (SRSF2 genotype: P95H/wt) and in test [4] (SRSF2 genotype: wt/wt) were 13.8% and 20.5%, respectively.

On to `Cc1ccc(C(=O)N(CCCN)[C@@H](c2oc3cc(Cl)ccc3c(=O)c2Cc2ccccc2)C(C)C)cc1`, for which the cell viability in test [1] (SRSF2 genotype: SRSF2 P95H/wt) is 0.65% and 0.76%; in test [1] (SRSF2 genotype: SRSF2 wt/wt), 0.52%; in test [2] (SRSF2 genotype: SRSF2 P95H/wt), 0.39%; in test [2] (SRSF2 genotype: SRSF2 wt/wt) it was 0.45%; in test [3] (SRSF2 genotype: SRSF2 P95H/wt), 0.45%; in test [3] (SRSF2 genotype: SRSF2 wt/wt), 0.45%. Also, the figures for the cell viability in test [4] (SRSF2 genotype: P95H/wt) and in test [4] (SRSF2 genotype: wt/wt) were 0.35% and 0.4%, respectively.

Turning to `Cc1ncc([N+](=O)[O-])n1CC(C)O` (stereo not given) [Secnidazole (Flagentyl)], the cell viability in test [1] (SRSF2 genotype: SRSF2 P95H/wt) is 100% and 109%; in test [1] (SRSF2 genotype: SRSF2 wt/wt), 106%; in test [2] (SRSF2 genotype: SRSF2 P95H/wt), 100%; in test [2] (SRSF2 genotype: SRSF2 wt/wt), 105%; in test [3] (SRSF2 genotype: SRSF2 P95H/wt), 104%; in test [3] (SRSF2 genotype: SRSF2 wt/wt) it was 108%. Besides, the cell viability is 114% in test [4] (SRSF2 genotype: P95H/wt) and 93.1% in test [4] (SRSF2 genotype: wt/wt).

On to `CCOc1ccccc1OCCN[C@H](C)Cc1ccc(OC)c(S(N)(=O)=O)c1` [Tamsulosin hydrochloride], for which the cell viability was 102% and 97.9% in test [1] (SRSF2 genotype: SRSF2 P95H/wt); 98.3% in test [1] (SRSF2 genotype: SRSF2 wt/wt); 96.9% in test [2] (SRSF2 genotype: SRSF2 P95H/wt); 107% in test [2] (SRSF2 genotype: SRSF2 wt/wt); 98.5% in test [3] (SRSF2 genotype: SRSF2 P95H/wt); 103% in test [3] (SRSF2 genotype: SRSF2 wt/wt). The cell viability in test [4] (SRSF2 genotype: P95H/wt) was 92.7%; in test [4] (SRSF2 genotype: wt/wt), 104%.

For the compound `CC1=C(/C=C/C(C)=C/C=C/C(C)=C\C(=O)O)C(C)(C)CCC1` [Isotretinoin], the cell viability in test [1] (SRSF2 genotype: SRSF2 P95H/wt) was 91.5% and 95.7%; in test [1] (SRSF2 genotype: SRSF2 wt/wt), 87.2%; in test [2] (SRSF2 genotype: SRSF2 P95H/wt), 69.3%; in test [2] (SRSF2 genotype: SRSF2 wt/wt) it was 76.9%; in test [3] (SRSF2 genotype: SRSF2 P95H/wt), 65.4%; in test [3] (SRSF2 genotype: SRSF2 wt/wt), 81.5%. Also, the results for the cell viability in test [4] (SRSF2 genotype: P95H/wt) and in test [4] (SRSF2 genotype: wt/wt) were 15.7% and 41.8%, respectively.

Regarding `COc1nc2ccc(Br)cc2cc1[C@@H](c1ccccc1)[C@@](O)(CCN(C)C)c1cccc2ccccc12` [Bedaquiline], the cell viability was 74.8% and 74.5% in test [1] (SRSF2 genotype: SRSF2 P95H/wt); 85.4% in test [1] (SRSF2 genotype: SRSF2 wt/wt); 70.4% in test [2] (SRSF2 genotype: SRSF2 P95H/wt); 69.3% in test [2] (SRSF2 genotype: SRSF2 wt/wt); 51.8% in test [3] (SRSF2 genotype: SRSF2 P95H/wt); 75.5% in test [3] (SRSF2 genotype: SRSF2 wt/wt). Also, the cell viability in test [4] (SRSF2 genotype: P95H/wt) was found to be 38.5%; in test [4] (SRSF2 genotype: wt/wt) it was 55.4%.

As for `Cn1cc(C(=O)Nc2ccc3c(c2)OCCO3)c2ccccc2c1=O`, the cell viability was 88.4% and 81.6% in test [1] (SRSF2 genotype: SRSF2 P95H/wt); 81.2% in test [1] (SRSF2 genotype: SRSF2 wt/wt); 80.4% in test [2] (SRSF2 genotype: SRSF2 P95H/wt); 83.5% in test [2] (SRSF2 genotype: SRSF2 wt/wt); 84.3% in test [3] (SRSF2 genotype: SRSF2 P95H/wt); 82.8% in test [3] (SRSF2 genotype: SRSF2 wt/wt). Also, the cell viability in test [4] (SRSF2 genotype: P95H/wt) is 80.3%; in test [4] (SRSF2 genotype: wt/wt) it was 95.8%.

Turning to `C[C@H](CC(=O)C[C@@H](C)[C@H]1C[C@H](O)[C@@]2(C)C3=C(C(=O)C[C@]12C)[C@@]1(C)CCC(=O)C(C)(C)[C@@H]1C[C@@H]3O)C(=O)O` [Ganoderic acid A], the cell viability in test [1] (SRSF2 genotype: SRSF2 P95H/wt) was 102% and 109%; in test [1] (SRSF2 genotype: SRSF2 wt/wt) it was 103%; in test [2] (SRSF2 genotype: SRSF2 P95H/wt), 104%; in test [2] (SRSF2 genotype: SRSF2 wt/wt) it was 104%; in test [3] (SRSF2 genotype: SRSF2 P95H/wt), 99.5%; in test [3] (SRSF2 genotype: SRSF2 wt/wt) it was 102%. The values for the cell viability in test [4] (SRSF2 genotype: P95H/wt) and in test [4] (SRSF2 genotype: wt/wt) were 102% and 111%, respectively.
